Test results as given in PubChem BioAssay AID1159580 (chemical genetic matrix, 2015).
Values joined by “and” are separate entries in the source; they are usually repeats but may differ in a detail not shown here. Equal entries are not always repeated. The campaign covered roughly 5,500 compounds. About 2,000 (36%) were called active. Inconclusive results (about 18%) are left out. No stated cut-off is given here; in the data, active means normalized growth mostly below about 0.91 (no sharp cut-off); inconclusive means no clear call, values can overlap the other calls; inactive means mostly above about 0.92. The list shows a part of the results.

Test: chemical genetic growth profiling, strain panel (AID 1159580);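 further: tested at 20 µM; growth read once vehicle control cultures reached saturation at 30 °C; 1 = growth at the plate median or of vehicle wells; lower values mean less growth of the strain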
Details: S. cerevisiae deletion strains, growth OD

Measured: normalized growth

CC(=O)O[C@H]1CC[C@@]2(C)C(=CCC3C2CC[C@@]2(C)C3CC[C@@H]2C(C)CCCC(C)C)C1 (stereo partly drawn)
inactive: locus YAL021C, strain ccr4, hits give low values 1 | locus YAL026C, strain drs2, hits give low values 1 | locus YAL030W, strain snc1, hits give low values 0.985 | locus YBL061C, strain skt5, hits give low values 0.994 | locus YBR009C, strain hhf1, hits give low values 0.994 | locus YBR021W, strain FUR4, hits give low values 0.996 | locus YBR023C, strain chs3, hits give low values 0.998 | locus YBR171W, strain sec66, hits give low values 0.976 | locus YBR229C, strain ROT2, hits give low values 1.01 | locus YBR231C, strain swc5, hits give low values 0.988 | locus YBR279W, strain paf1, hits give low values 0.997 | locus YCL011C, strain gbp2, hits give low values 0.992 | locus YCL016C, strain dcc1, hits give low values 1.01 | locus YCL029C, strain bik1, hits give low values 1.02 | locus YCL061C, strain MRC1, hits give low values 0.988 | locus YCL069W, strain vba3, hits give low values 0.998 | locus YCR088W, strain abp1, hits give low values 0.988 | locus YDL005C, strain med2, hits give low values 0.981 | locus YDL035C, strain GPR1, hits give low values 1.03 | locus YDL040C, strain nat1, hits give low values 0.975 | locus YDL074C, strain BRE1, hits give low values 1.04 | locus YDL101C, strain DUN1, hits give low values 1.01 | locus YDL134C, strain PPH21, hits give low values 1.02 | locus YDL185W, strain tfp1, hits give low values 1.03 | locus YDL192W, strain arf1, hits give low values 1.05 | locus YDR001C, strain nth1, hits give low values 0.993 | locus YDR069C, strain doa4, hits give low values 0.987 | locus YDR101C, strain arx1, hits give low values 1.02 | locus YDR137W, strain rgp1, hits give low values 1.01 | locus YDR159W, strain sac3, hits give low values 0.993 | locus YDR162C, strain NBP2, hits give low values 1.02 | locus YDR195W, strain ref2 0.943 | locus YDR297W, strain sur2, hits give low values 0.99 | locus YDR318W, strain mcm21, hits give low values 1.03 | locus YDR334W, strain swr1, hits give low values 0.988 | locus YDR335W, strain msn5, hits give low values 1 | locus YDR388W, hits give low values 1.03 | locus YDR392W, strain spt3, hits give low values 0.958 | locus YDR502C, strain sam2, hits give low values 1.02 | locus YEL003W, strain gim4, hits give low values 0.988 | locus YEL037C, strain rad23, hits give low values 0.996 | locus YEL061C, strain CIN8 (second series), hits give low values 0.992 | locus YEL061C, strain CIN8, hits give low values 1.01 | locus YER015W, strain faa2, hits give low values 0.995 | locus YER016W, strain bim1, hits give low values 0.994 | locus YER110C, hits give low values 1.03 | locus YER111C, strain swi4, hits give low values 0.979 | locus YER155C, strain BEM2 (second series), hits give low values 0.97 | locus YER155C, strain BEM2, hits give low values 0.992 | locus YER167W, strain BCK2, hits give low values 1.02 | locus YFR010W, strain ubp6, hits give low values 0.986 | locus YGL078C, strain dbp3, hits give low values 1.02 | locus YGL086W, strain mad1, hits give low values 1.01 | locus YGL167C, strain pmr1, hits give low values 0.989 | locus YGL173C, strain kem1, hits give low values 0.99 | locus YGL227W, strain vid30, hits give low values 0.978 | locus YGL240W, strain doc1, hits give low values 0.969 | locus YGL248W, strain PDE1, hits give low values 1.02 | locus YGL253W, strain hxk2, hits give low values 0.995 | locus YGR078C, strain PAC10, hits give low values 1.03 | locus YGR135W, strain pre9, hits give low values 1.02 | locus YGR252W, strain gcn5, hits give low values 1.03 | locus YHR013C, strain ard1, hits give low values 0.997 | locus YHR027C, strain rpn1, hits give low values 0.997 | locus YHR030C, strain SLT2, hits give low values 1.01 and 0.967 | locus YHR079C, strain IRE1 (second series), hits give low values 1.02 | locus YHR079C, strain IRE1, hits give low values 0.974 | locus YHR094C, strain hxt1, hits give low values 1.01 | locus YHR129C, strain ARP1, hits give low values 1.02 | locus YHR142W, strain chs7, hits give low values 1.01 | locus YHR200W, strain rpn10, hits give low values 1.03 | locus YIL066C, strain RNR3, hits give low values 1.04 | locus YIL073C, strain SPO22, hits give low values 1.1 | locus YIL125W, strain kgd1, hits give low values 1.01 | locus YIR030C, strain dcg1, hits give low values 1.02 | locus YJL092W, strain hpr5, hits give low values 0.998 | locus YJL095W, strain BCK1 (second series), hits give low values 1.01 | locus YJL095W, strain BCK1, hits give low values 1.03 and 0.973 | locus YJL115W, strain asf1, hits give low values 1 | locus YJL129C, strain trk1, hits give low values 0.998 | locus YJL134W, strain LCB3, hits give low values 1.01 | locus YJL154C, strain vps35, hits give low values 1 | locus YJL164C, strain tpk1, hits give low values 1.01 | locus YJL166W, strain qcr8, hits give low values 0.993 | locus YJL168C, strain set2, hits give low values 1.02 | locus YJL187C, strain SWE1 (second series), hits give low values 1.02 | locus YJL187C, strain SWE1, hits give low values 0.997 | locus YJR043C, strain POL32, hits give low values 1.03
